Most compounds without a hit are left out; they make up all but 3% or so of the library.
LDHA inh: blocks human lactate dehydrogenase A | 480,000 tested, 0.15% active | activity change, % (values are at about 110 or 230 µM) | purified LDHA, NADH/diaphorase-resazurin fluorescence; active compounds read low; in the data active = activity change below about -30%; inconclusive = mostly about -25% to -30%;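 also: plate controls were DMSO wells for no effect and wells without enzyme for full effect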
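Resorufin fluorescence (ex540/em590), read at 0 and 20 min after diaphorase/resazurin addition, reports the NADH left after a 5 min room-temperature reaction of 2 nM human LDH5 with 0.06 mM NADH and 0.2 mM pyruvate.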
BCR signal inh: blocks chronic active B-cell receptor signaling; ABC-DLBCL IkBa-CBG/CBR reporter, luminescence ratio, 4 h; Potency, µM (titrated, usually from 46.1 µM), for inactives: top-dose activity change, negative = inhibition, hits mostly inhibitors; 340,000 tested, 0.05% active; AID 493014; active = well fitted inhibition curve with a large enough effect in the signal ratio, with a control signal flat, not every such curve was filed as active; inconclusive = small, poorly fitted or top-dose-only effect, or effect the other way, or a change in a side signal; the % refers to the signal ratio;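 also: potency is read from the fitted curve at half-maximal effect; plate controls were basal doxycycline-induced cells for no effect and cells given 10 µM MG132 for full effect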
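Cell line TMD8 (human ABC DLBCL), stably expressing tet-inducible CBG68-IkBa fusion and CBR; IMDM/0.5% FBS; cpd up to 46 uM; dox induction, 4 h, 37C/5% CO2; dual luminescence; green/red ratio; MG132 control.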
12-LOX inh: ALOX12 (human) lipoxygenase inhibition; P18054; purified 12hLO, xylenol orange hydroperoxide absorbance; Potency, µM (titrated, usually from 108 µM), for inactives: at the top dose activity change, negative = inhibition, actives largely listed as inhibitors; 580,000 tested, 1.1% active; active = well fitted inhibition curve with a large enough effect; inconclusive = small, poorly fitted or top-dose-only effect, or another doubt; inactive = no such curve, though single readings can be large or run the other way; also: potency is read from the fitted curve at half-maximal effect; % is scaled to controls: 0 for no effect and ±100 for the full control effect
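Purified human 12hLO at 150 nM in 25 mM Hepes, 0.01% Triton X-100, pH 7.0, preincubated 15 min at room temperature with compound. Reaction started with 40 uM arachidonic acid, 30 min at room temperature. Hydroperoxide measured by Fe-xylenol orange, 573/405 nm absorbance ratio.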
KCNH2 3.1 inh: KCNH2 3.1 (human) potassium channel inhibition. 340,000 tested, 0.95% active. AID 720553. U2OS KCNH2 3.1, thallium flux FluxOr; active compounds read low. activity change, % (tested at about 1.8 µM);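 active = maximum activity change below -70%; inconclusive = maximum activity change from -70% to -50%; inactive = maximum activity change above -50%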;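 also: thallium influx rate constant from kinetic fluorescence after stimulation buffer; % is scaled to controls: 0 for no effect and ±100 for the full control effect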
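Channel expression came from 3.1 mutant virus (1.77 x 10^8 /mL) applied to suspended U2OS cells for 4 h. Flux was tracked with FluxOr dye plus Red40 quencher, and kinetic rate constants normalized to controls.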
hERG WT inh: KCNH2 (human, wildtype) channel inhibition | U2OS, BacMam KCNH2, thallium flux FluxOr; active compounds read low | activity change, % at 1.84 µM | 340,000 tested, 0.37% active | AID 720551;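 active = maximum activity change below -70%; inconclusive = maximum activity change between -70% and -50%; inactive = maximum activity change above -50%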; also: % is scaled to controls: 0 for no effect and ±100 for the full control effect
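U2OS cells transduced with wild-type KCNH2 virus are loaded with FluxOr dye for 45 min, and thallium flux is measured in kinetic reads before and after stimulation buffer. Rate constants are normalized to DMSO controls.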
ClpP mod: qHTS Assay for Activators of ClpP | 340,000 tested, 1.9% active | purified B. subtilis ClpP, FRET peptide cleavage, 20 min | ATP-dependent Clp protease proteolytic subunit (Bacillus subtilis (strain 168)), P80244 | Potency, µM (series often up to 57.5 µM), for inactives: at the top dose activity change, negative = active | AID 651965, 2013; active = well fitted falling curve with a large enough effect; inconclusive = small, poorly fitted or top-dose-only effect; inactive = no such curve, though single readings can be large or run the other way; also: potency is read from the fitted curve at half-maximal effect; the source files actives as falling curves though it sought activators and does not explain the sign; nearly all actives have a fitted effect of over 65% in size
Target sequence (P80244 whole entry, looked up): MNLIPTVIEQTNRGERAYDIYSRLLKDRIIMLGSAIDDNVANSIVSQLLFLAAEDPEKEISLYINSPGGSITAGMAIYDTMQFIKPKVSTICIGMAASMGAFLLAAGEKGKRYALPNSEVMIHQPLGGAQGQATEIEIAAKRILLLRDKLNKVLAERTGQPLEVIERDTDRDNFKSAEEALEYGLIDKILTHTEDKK
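FRET quenching reversal measured ClpP activation: 10 microg/mL B. subtilis ClpP at pH 8 with the FRET-FV decapeptide, read at 430 nm after 320 nm excitation. The 20-min minus 0-min signal was scaled between DMSO/no-enzyme wells and ADEP (5.8 microM final).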
The depositor's hits bear a star; ? = inconclusive; / = no result given; ! = not confirmed by another sample; [ ] = remark or other dose.

SMILES	LDHA inh	BCR signal inh	12-LOX inh	KCNH2 3.1 inh	hERG WT inh	ClpP mod
COc1ccc(O)c(C2Nc3ccccc3C(=O)N2Cc2ccccc2)c1 (stereo not drawn)	14.5	/	/	/	/	/
COC(=O)c1ccc(CNC(=O)NCC2(c3ccccc3)CC2)cc1	13.4	/	-16.4%	/	/	/
COc1ccccc1C(C)NC(=O)CSC(C)c1ccccc1 (stereo not drawn)	3.2	/	26.9%	/	/	/
COc1ccccc1CN1CCN(C(=O)C2CCCN(Cc3cccnc3)CCC(=O)NCC2)CC1 (stereo not drawn)	/	/	87.4%	/	/	/
CCn1cc(S(=O)(=O)N2CCCC(c3nc(-c4ccccc4)no3)CCNC(=O)CC2)cn1 (stereo not drawn)	/	/	24.9%	/	/	/
S=c1[nH]nc(C2CC2)n1Cc1ccco1	-2.0	0.7%	?	7.1	-322.7*	0.6%
CN1CCN(c2ncc3nc(-c4cn(C)c5ccccc45)c(=O)n(-c4ccccc4)c3n2)CC1	/	/	6.31µM*	/	/	/
CCOCCCN(C)C1CCN(C(=O)c2oc3ccccc3c2NC(=O)c2ccc(F)cc2)CC1	-2.3	2.7%	-1.1%	-92.3*	-81.5*	-6.6%
Cc1cc(C)cc(NC(=S)NNC=O)c1	-0.5	/	?	/	/	/
C/C(=N\Nc1nc2c(s1)CCCC2)c1ccc(Cl)cc1	4.9	5.0%	39.8µM*	10.6	-1.7	?
O=C(Oc1c(CN2CCOCC2)cc(Cl)c2cccnc12)c1ccccc1F	16.4	3.55µM*	-2.1%	-17.3	0.2	/
O=C1CSc2ccc(C(=O)Nc3ccccc3O)cc2N1	12.9	/	?	/	/	/
CCC(C)NC(=O)CSc1cc(C)c2cc(C)cc(C)c2n1 (stereo not drawn)	-2.6	/	?	/	/	/
COc1ccc(C)cc1NC(=O)CCC(=O)Nc1ccc2nc(N3CCN(C)CC3)cc(C)c2c1	5.5	11.1%	/	10.8	-8.6	28.2µM*
Cc1cc(N2CCN(C)CC2)nc2ccc(NC(=O)CCC(=O)NCc3ccco3)cc12	0.1	-9.4%	-7.1%	23.7	0.2	22.4µM*
O=C(c1ccccc1)c1ccccc1N1C(=O)C=CC1=O	-6.8	?	7.94µM*	0.5	-4.2	-0.7%
COc1ccc(NC(=O)c2cc(-c3ccc(OC)c(OC)c3)on2)cc1OC	-2.9	?	2.7%	-3.9	-13.1	22.4µM*
COc1cccc(-c2cc(C(F)(F)F)nc(-n3cc(Cl)cn3)n2)c1	8.5	-1.0%	?	-6.5	3.2	31.6µM*
CCOC(=O)c1sc(C)c2c1NC1(CCCCC1)NC2=O	-3.2	?	0.8%	6.0	-16.1	31.6µM*
S=C(Nc1cccc(Cl)c1)N(Cc1ccccc1)Cc1ccccc1	2.1	/	-26.6%	/	/	/
COCC(=O)N1CCN(C(=O)c2cccnc2)C[C@H]1C(=O)N[C@@H](CC1CCCCC1)C(N)=O	/	/	1.8%	/	/	/
CN(C)C(=O)c1ccc(NC(=O)c2cc(Br)c(Br)s2)cc1	0.4	/	?	/	/	/
Cc1nc(NCc2ccc3c(c2)OCO3)c2oc3ccccc3c2n1	-1.6	7.9%	22.4µM*	10.6	-22.3	-5.0%
COc1cccc(-c2cccc(CN3CCCC(C)(NC(C)=O)C3)c2)c1 (stereo not drawn)	/	/	-49.6%[176 µM]	/	/	/
COCC[C@]1(O)CCN(C(=O)c2csc(CN(C)C)n2)C[C@H]1C	/	/	58.3%	/	/	/
SMILES	LDHA inh	BCR signal inh	12-LOX inh	KCNH2 3.1 inh	hERG WT inh	ClpP mod
O=c1cc(-c2ccncc2)oc2c(-c3ccccc3Oc3ccccc3)nccc12	/	/	31.6µM*	/	/	/
O=C(c1cc(=O)c2ccccc2o1)N(Cc1cccc(Cl)c1)c1ccccn1	9.3	/	-8.1%	/	/	/
COc1cccc(N2CC(C(=O)NCCNC(=O)c3cn(C)c4ccccc34)CC2=O)c1 (stereo not drawn)	1.8	/	42.4%	/	/	/
Cc1cccc(CSc2nnc(CCNC(=O)OC(C)(C)C)o2)c1	0.4	-16.3%	7.94µM*	-3.8	-13.8	/
CN(C)CCN(C(=O)/C=C/c1cccs1)c1nc2ccc(Br)cc2s1	-7.2	0.9%	-21.6%	-73.0*	-9.7	7.1%
Cc1ccc2c(CC(=O)Nc3c(C(=O)Nc4cccc(Cl)c4)oc4ccccc34)coc2c1C	-4.4	/	6.0%	/	/	?
O=C1ON=C(c2ccccc2)/C1=C/c1ccc(-c2ccccc2[N+](=O)[O-])o1	-4.4	?	3.98µM*	9.0	9.6	2.2%
Cc1nc(-c2ccc(S(=O)(=O)Nc3ccc(C)c(Cl)c3)cc2)co1	3.0	/	?	/	/	/
Cc1ccccc1Nc1nc(N)nc(CN2CCN(Cc3ccc4c(c3)OCO4)CC2)n1	2.6	-24.0%	-0.8%	-2.0	49.5	-0.4%
N#C/C(=C/C1=Cc2cc(Cl)ccc2OC1)c1nc2ccccc2[nH]1	9.8	/	15.8µM*	/	/	/
O=C(NCCCn1ccnc1)C(Cc1ccc([N+](=O)[O-])cc1)N1C(=O)c2ccccc2C1=O (stereo not drawn)	-3.5	7.1%	10.1%	-87.7*	-119.1*	-1.9%
CC(=O)Nc1ccc(N(C(=O)CNC(=O)c2ccco2)C(C(=O)NCc2ccco2)c2ccccc2F)cc1 (stereo not drawn)	0.0	-1.3%	-2.0%	-111.0*	1.6	/
Cc1ccc(C)c(S(=O)(=O)N2CCN(c3ncccn3)CC2)c1	-6.7	0.0%	1.6%	-9.4	1.6	/
COc1ccccc1CNC(=O)Cn1c(-c2cccs2)cc2cc(F)ccc21	-2.2	/	-19.3%	/	/	31.6µM*
O=C1N(c2ccccc2)c2ccccc2C1(Cc1ccncc1)Cc1ccncc1	-6.5	?	24.3µM*!	34.6	9.3	-1.1%
Cc1ccc2c(c1)/C(=N/N1C(=O)c3ccccc3C1=O)C(=O)N2	4.1	?	-25.6%	-155.2*	-2.7	-0.2%
COc1ccc(C2C(C#N)=C(N)Oc3cc(O)ccc32)cc1Cl (stereo not drawn)	1.6	-4.4%	31.6µM*	-16.1	-6.6	-2.0%
Cc1cc(C)nc(NC(=NCCc2c[nH]c3ccccc23)NC(=O)C(C)(C)C)n1	-3.0	0.7%	?	-88.0*	8.7	/
O=C(NNC(=O)c1ccccc1O)c1ccc(S(=O)(=O)Nc2ccccc2)cc1	5.5	-5.1%	?	5.2	-88.0*	-2.1%
Cc1nc2ccc(Cl)cc2cc1C(=O)Nc1ccc(C(=O)N(C)C)cc1	9.5	/	-3.4%	/	/	/
COCc1nncn1C1CCN(S(=O)(=O)c2ccc(OC)cc2)CC1	/	/	17.5%	/	/	/
CCOc1nc2ccccc2nc1N1CCC(C(N)=O)CC1	-10.6	/	0.5%	/	/	/
CC(C)c1cccc(Nc2ccc(S(N)(=O)=O)cc2[N+](=O)[O-])c1	-1.5	/	?	/	/	/

Screening results (PubChem BioAssay)
